Assay results published in PubChem BioAssay (NCATS).
Records with an inconclusive call do not appear. Activity calls are given as the source filed them. Unless noted, calls come from the whole dose curve; as a rule, active = well fitted curve in either direction with a large enough effect (not every such curve was filed as active); inconclusive = small, poorly fitted or top-dose-only effect, or another doubt; inactive = flat fitted curve, though single readings scatter.

Columns and labels:
[1] = molecular target: Lysosomal acid glucosylceramidase (Homo sapiens) (UniProt P04062); test: Glucocerebrosidase-p2 (AID 348; in the data active = potency below about 10 µM; note: potency is the fitted concentration of half-maximal effect); settings: purified GBA, blue fluorogenic substrate, 40 min
Outline: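 Normal human glucocerebrosidase (0.2 nM) with blue fluorogenic substrate (80 uM final) in citrate/phosphate pH 5.9 with 10mM sodium taurocholate, 0.01% tween-20; 40 min RT, NaOH/glycine stop; fluorescence Ex 365/Em 440; AC50 from a titration from 0.6 nM upwards.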

[2] = AP1 Signaling Pathway (AID 357); settings: ME-180 AP-1-bla reporter, EGF-induced, beta-lactamase ratio, 5 h; at 7.69 µM (top of the series) unless noted;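 note: ME-180 reporter cells stimulated with EGF at its EC50 level; % is set by controls: 0 for no effect and ±100 for the full control effect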
Outline: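 Cells are seeded overnight, exposed to compound titrations and an EC50 level of EGF for 5 hours at 37 °C, then loaded with CCF4 dye for 2.5 hours. Beta-lactamase activity under the AP-1 element is read as a blue/green ratio.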

[3] = molecular target: Cytochrome P450 1A2 (Homo sapiens) (UniProt P05177); test: p450-cyp1a2 (AID 410; calls by dose curve; note: potency is the fitted concentration of half-maximal effect;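 for activity change, negative = inhibition: -100% = full effect of reference inhibitor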); settings: recombinant CYP1A2, luciferin-ME demethylation, luminescence; series mostly up to 57 µM
Outline: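 Read-out is luminescence from luciferin produced by CYP1A2 demethylation of Luciferin-ME (100uM, at Km). Detection reagent stopped the 60 min NADPH-dependent reaction; signals were normalized to 57 uM furafylline.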

[4] = NFAT Signaling Pathway (AID 444); settings: Jurkat NFAT-bla M1, carbachol, beta-lactamase ratio, 5 h; at 7.69 µM (top of the series) unless noted;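 note: carbachol stimulus at about its EC50 of 1 µM final; % is set by controls: 0 for no effect and ±100 for the full control effect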
Outline: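 Read-out: CCF4 FRET ratio (460 nm/530 nm) after 1 h RT dye loading, used for %activity and AC50 from titration series. Cells: Jurkat NFAT-β-lactamase/M1 line, treated with compound plus 1 uM carbachol for 5 h, 37 °C.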

[5] = molecular target: Glucocorticoid receptor (Homo sapiens) (UniProt P04150); test: GR-EFC Redistribution (AID 451; calls by dose curve; note: potency is the fitted concentration of half-maximal effect); settings: CHO-K1 GR-EFC translocation, beta-gal luminescence, 2 h
Outline: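 Translocation of GR-ED fusion to nuclear EA restores b-gal, read by luminescence after 1 h room-temperature detection. Engineered CHO-K1 biosensor cells, 1,000/well, exposed 2 h at 37 C to titrations up to 46 uM final.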

[6] = molecular target: Cytochrome P450 3A4 (Homo sapiens) (UniProt P08684); test: qHTS Assay for Inhibitors and Substrates of Cytochrome P450 3A4 (AID 884; active = well fitted curve in the direction sought with a large enough effect; an effect the other way counts as inactive or inconclusive; note: potency is the fitted concentration of half-maximal effect; nearly all actives have a fitted effect of over 50% in size); settings: recombinant CYP3A4, Luciferin-PPXE luminescence; series mostly up to 57.1 µM
Outline: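 Luminescent readout of luciferin produced by CYP3A4 (20 nM) dealkylation of Luciferin-PPXE, 25 uM (its KM). NADPH-driven reaction ran 60 min at RT after 10 min compound preincubation; data scaled to 57 uM ketoconazole as 100% inhibition.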

[7] = molecular target: Cytochrome P450 3A4 (Homo sapiens) (UniProt P08684); test: qHTS Assay for Activators of Cytochrome P450 3A4 (AID 885; active = well fitted curve in the direction sought with a large enough effect; an effect the other way counts as inactive or inconclusive; note: nearly all actives have a fitted effect of over 65% in size); settings: recombinant CYP3A4, Luciferin-PPXE luminescence, 60 min; series mostly up to 57.1 µM
Outline: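 Luminescent readout of luciferin formed from 25 uM Luciferin-PPXE (KM level) by 20 nM CYP3A4 in 200 mM KPO4, with 60 min NADPH-driven reaction at room temperature after 10 min compound exposure. Ketoconazole (57 uM) defined 100% inhibition.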

[8] = qHTS Assay for Lipid Storage Modulators (AID 1519; calls by dose curve); settings: Drosophila S3 cells, BODIPY lipid droplet/cell ratio, laser cytometry, cells loaded with oleic acid; for activity change, negative = inhibition: at 57.5 µM (top of the series)
Outline: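 Cells seeded at 5,000 per well were treated with compounds over a concentration series and loaded with oleic acid (400 uM, as added). Lipid droplet fluorescence (488 nm excitation, 500-530 nm channel) was read by laser-scanning cytometry and normalized to 20 uM Triacsin C.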

[9] = Primary qHTS for small molecule stabilizers of the endoplasmic reticulum resident proteome: Secreted ER Calcium Modulated Protein (SERCaMP) assay (AID 1508630; active = well fitted curve in the direction sought with a large enough effect; an effect the other way counts as inactive or inconclusive; note: % is set by controls: 0 for no effect and ±100 for the full control effect); settings: SH-SY5Y GLuc-SERCaMP (Gaussia luciferase released on ER calcium loss) secretion, thapsigargin, luminescence; series mostly up to 38.4 µM
Outline: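 The SH-SY5Y reporter protocol was run at 3 concentrations up to 38.3 uM (primary) or 11 concentrations (follow-up): 16 h compound, 100 nM thapsigargin for 4 h, then extracellular luciferase luminescence.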

[10] = Stat Signaling Pathway (AID 446); settings: ME-180 (cervical carcinoma) SIE beta-lactamase reporter, IL-6 stimulated, 5 h; at 7.69 µM (top of the series) unless noted;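 note: ME-180 cervical cancer cells given 40 pM IL-6 alongside compound; SIE-controlled beta-lactamase reporter measured as 460/530 nm FRET emission ratio; % is set by controls: 0 for no effect and ±100 for the full control effect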
Outline: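 FRET read-out (405 nm excitation, 460/530 nm emission) of a beta-lactamase reporter under a STAT-inducible element in ME-180 cervical carcinoma cells. Cells with compound receive 40 pM IL-6 for 5 h. Values are normalised to AC90 stimulation and AC90 JAK-inhibitor controls.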

[11] = molecular target: 3',5'-cyclic-AMP phosphodiesterase 4B (Homo sapiens) (UniProt Q07343); test: qHTS Assay for Inhibitors of PDE-IV (AID 607; active = well fitted activation curve with a large enough effect in the main read-out, with a control signal flat, not every such curve was filed as active; note: % of control where 0% means no effect); settings: HEK293 ACTOne CNG channel cells, membrane potential fluorescence; series mostly up to 22.9 µM
Outline: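 Cell-based read-out of cAMP via a modified cyclic nucleotide-gated channel and membrane potential dye (535/590 nm) in HEK293 cells expressing PDE4 endogenously. Compounds tested up to 22.9 uM final; 100 uM RO 20-1724 reference.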

[12] = molecular target: Cytochrome P450 2D6 (Homo sapiens) (UniProt P10635); test: qHTS Assay for Inhibitors and Substrates of Cytochrome P450 2D6 (AID 891; active = well fitted curve in the direction sought with a large enough effect; an effect the other way counts as inactive or inconclusive; note: nearly all actives have a fitted effect of over 60% in size; note: potency is the fitted concentration of half-maximal effect); settings: recombinant CYP2D6, luciferin-ME EGE luminescence; series mostly up to 57.1 µM
Outline: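 Luminescent read-out of luciferin formed by 5 nM human CYP2D6 demethylating 30 uM Luciferin-ME EGE (Km level) over 60 min at room temperature after NADPH regeneration addition. Data normalized to full inhibition by 1.43 uM quinidine.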

[13] = molecular target: Mitogen-activated protein kinase 10 (Mus musculus) (UniProt Q61831); test: JNK3 AlphaScreen Assay (AID 530); settings: JNK3 lysate, c-Jun phosphorylation; series mostly up to 57.1 µM
Outline: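 Kinase buffer: 20 mM Tris-HCl pH 7.6, 10 mM MgCl2, 1 mM DTT, 0.1 mM Na3VO4, 0.01% Tween-20; ATP 10 uM. Substrate biotin-GST-cJun(1-79), enzyme from activated HepG2 lysates. Detection by Ser73 phospho-antibody AlphaScreen.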

[14] = molecular target: Cytochrome P450 2C19 (Homo sapiens) (UniProt P33261); test: qHTS Assay for Inhibitors and Substrates of Cytochrome P450 2C19 (AID 899; active = well fitted curve in the direction sought with a large enough effect; an effect the other way counts as inactive or inconclusive; note: nearly all actives have a fitted effect of over 60% in size; note: potency is the fitted concentration of half-maximal effect); settings: recombinant CYP2C19, luciferin-H EGE luminescence; series mostly up to 57.1 µM
Outline: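 5nM enzyme + 10uM Luciferin-H EGE (=KM), 50mM KPO4; cpd pin-transferred, 10 min 37C; NADPH regen, 60 min 37C; stopped w/ luciferin detection reagent, 20 min; luminescence. Normalized to 57uM ketoconazole (AC100).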

[15] = molecular target: Cytochrome P450 2C9 (Homo sapiens) (UniProt P11712); test: qHTS Assay for Inhibitors and Substrates of Cytochrome P450 2C9 (AID 883; active = well fitted curve in the direction sought with a large enough effect; an effect the other way counts as inactive or inconclusive; note: potency is the fitted concentration of half-maximal effect; nearly all actives have a fitted effect of over 60% in size); settings: recombinant CYP2C9, luciferin-H luminescence, 60 min; series mostly up to 57.1 µM
Outline: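 Inhibition of CYP2C9 is scored as loss of luminescence, with 57uM sulphaphenazole defining 100% inhibition. Substrate Luciferin-H is used at 100uM, equal to its KM; enzyme at 10nM in 25mM KPO4, 60 min at 37C with NADPH regeneration.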

[16] = measured here: cell count channel max response
[17] = measured here: lipid channel max response

Chain of Cytochrome P450 3A4 (Homo sapiens) (P08684 whole entry, looked up): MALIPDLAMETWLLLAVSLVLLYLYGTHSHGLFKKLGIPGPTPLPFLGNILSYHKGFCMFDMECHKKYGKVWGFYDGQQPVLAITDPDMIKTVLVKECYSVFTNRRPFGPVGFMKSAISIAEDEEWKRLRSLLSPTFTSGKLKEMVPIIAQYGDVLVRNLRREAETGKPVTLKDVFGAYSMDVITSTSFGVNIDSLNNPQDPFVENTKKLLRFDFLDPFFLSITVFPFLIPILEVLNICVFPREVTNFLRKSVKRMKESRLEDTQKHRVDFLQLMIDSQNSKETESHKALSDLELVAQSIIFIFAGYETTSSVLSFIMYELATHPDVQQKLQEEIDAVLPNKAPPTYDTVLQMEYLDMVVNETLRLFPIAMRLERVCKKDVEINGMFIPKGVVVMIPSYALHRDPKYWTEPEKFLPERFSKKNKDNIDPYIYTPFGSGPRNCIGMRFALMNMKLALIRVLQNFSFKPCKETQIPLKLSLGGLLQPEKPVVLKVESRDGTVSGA
Chain of Cytochrome P450 1A2 (Homo sapiens) (P05177 whole entry, looked up): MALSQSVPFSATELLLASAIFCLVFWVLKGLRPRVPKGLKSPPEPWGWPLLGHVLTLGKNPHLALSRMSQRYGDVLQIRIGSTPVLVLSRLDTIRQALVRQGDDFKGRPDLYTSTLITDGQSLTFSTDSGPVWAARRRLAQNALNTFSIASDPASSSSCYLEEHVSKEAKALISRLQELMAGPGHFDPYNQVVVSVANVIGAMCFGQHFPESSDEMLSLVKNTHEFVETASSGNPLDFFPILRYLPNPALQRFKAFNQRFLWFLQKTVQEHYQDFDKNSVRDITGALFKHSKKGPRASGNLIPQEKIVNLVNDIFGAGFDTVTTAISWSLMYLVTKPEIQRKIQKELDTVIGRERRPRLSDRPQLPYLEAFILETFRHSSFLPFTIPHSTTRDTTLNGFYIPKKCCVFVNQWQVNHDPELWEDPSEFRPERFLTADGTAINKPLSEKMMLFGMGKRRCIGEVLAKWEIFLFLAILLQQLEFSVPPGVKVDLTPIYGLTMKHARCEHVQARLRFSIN
Chain of 3',5'-cyclic-AMP phosphodiesterase 4B (Homo sapiens) (Q07343 whole entry, looked up): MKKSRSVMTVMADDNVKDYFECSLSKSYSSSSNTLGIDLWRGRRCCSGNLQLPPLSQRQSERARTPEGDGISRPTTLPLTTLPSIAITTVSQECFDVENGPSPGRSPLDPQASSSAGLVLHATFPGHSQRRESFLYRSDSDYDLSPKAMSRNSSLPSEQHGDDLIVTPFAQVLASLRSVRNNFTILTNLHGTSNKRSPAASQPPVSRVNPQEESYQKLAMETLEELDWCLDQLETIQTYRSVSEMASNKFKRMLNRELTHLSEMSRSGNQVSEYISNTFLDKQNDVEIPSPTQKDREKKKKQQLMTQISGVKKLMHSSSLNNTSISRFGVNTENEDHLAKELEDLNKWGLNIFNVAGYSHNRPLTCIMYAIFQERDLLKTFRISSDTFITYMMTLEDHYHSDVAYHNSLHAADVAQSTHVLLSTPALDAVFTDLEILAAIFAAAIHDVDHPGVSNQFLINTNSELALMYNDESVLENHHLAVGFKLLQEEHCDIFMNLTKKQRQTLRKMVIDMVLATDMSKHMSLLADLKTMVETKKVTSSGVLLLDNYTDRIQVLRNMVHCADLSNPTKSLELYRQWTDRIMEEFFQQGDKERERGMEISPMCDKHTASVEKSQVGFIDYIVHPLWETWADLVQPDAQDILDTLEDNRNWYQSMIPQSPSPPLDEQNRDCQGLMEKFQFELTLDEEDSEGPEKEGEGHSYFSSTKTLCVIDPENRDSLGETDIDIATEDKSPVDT
Chain of Lysosomal acid glucosylceramidase (Homo sapiens) (P04062 whole entry, looked up): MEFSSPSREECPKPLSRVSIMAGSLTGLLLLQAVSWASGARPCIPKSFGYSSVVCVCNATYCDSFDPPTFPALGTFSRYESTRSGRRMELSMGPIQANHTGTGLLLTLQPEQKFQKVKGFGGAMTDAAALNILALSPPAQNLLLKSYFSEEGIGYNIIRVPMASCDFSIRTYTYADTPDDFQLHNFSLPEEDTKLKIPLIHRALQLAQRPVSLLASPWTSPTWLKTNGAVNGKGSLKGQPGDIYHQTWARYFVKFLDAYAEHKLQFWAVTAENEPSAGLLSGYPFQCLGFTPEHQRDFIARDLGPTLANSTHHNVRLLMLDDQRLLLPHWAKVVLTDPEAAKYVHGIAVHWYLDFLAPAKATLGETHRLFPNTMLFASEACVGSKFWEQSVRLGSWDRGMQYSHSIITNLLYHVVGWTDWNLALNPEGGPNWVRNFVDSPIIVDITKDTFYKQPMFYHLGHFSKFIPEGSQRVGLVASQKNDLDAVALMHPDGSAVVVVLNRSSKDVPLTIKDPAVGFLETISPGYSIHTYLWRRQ
Chain of Glucocorticoid receptor (Homo sapiens) (P04150 whole entry, looked up, the tested form may be a part): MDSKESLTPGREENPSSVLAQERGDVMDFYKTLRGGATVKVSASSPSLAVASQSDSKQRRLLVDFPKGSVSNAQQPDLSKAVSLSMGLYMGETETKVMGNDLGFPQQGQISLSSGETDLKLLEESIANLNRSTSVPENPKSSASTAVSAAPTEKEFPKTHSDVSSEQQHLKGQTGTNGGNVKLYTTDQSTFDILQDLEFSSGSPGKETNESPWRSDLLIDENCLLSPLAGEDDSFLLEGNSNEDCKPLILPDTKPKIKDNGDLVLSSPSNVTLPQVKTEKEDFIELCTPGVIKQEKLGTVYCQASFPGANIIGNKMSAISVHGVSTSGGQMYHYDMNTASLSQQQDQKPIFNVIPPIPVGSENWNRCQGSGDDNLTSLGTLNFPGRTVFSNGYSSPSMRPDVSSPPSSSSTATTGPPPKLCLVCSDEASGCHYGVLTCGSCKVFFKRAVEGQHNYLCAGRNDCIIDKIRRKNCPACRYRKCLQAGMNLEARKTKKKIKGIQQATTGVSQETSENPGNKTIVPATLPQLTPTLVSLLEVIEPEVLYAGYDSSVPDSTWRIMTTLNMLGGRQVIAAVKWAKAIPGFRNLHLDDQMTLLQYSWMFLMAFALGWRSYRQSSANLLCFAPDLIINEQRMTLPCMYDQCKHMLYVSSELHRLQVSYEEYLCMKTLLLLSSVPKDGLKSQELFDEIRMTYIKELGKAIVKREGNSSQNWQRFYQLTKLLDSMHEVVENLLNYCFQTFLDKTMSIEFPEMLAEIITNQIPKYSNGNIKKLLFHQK
Chain of Cytochrome P450 2D6 (Homo sapiens) (P10635 whole entry, looked up): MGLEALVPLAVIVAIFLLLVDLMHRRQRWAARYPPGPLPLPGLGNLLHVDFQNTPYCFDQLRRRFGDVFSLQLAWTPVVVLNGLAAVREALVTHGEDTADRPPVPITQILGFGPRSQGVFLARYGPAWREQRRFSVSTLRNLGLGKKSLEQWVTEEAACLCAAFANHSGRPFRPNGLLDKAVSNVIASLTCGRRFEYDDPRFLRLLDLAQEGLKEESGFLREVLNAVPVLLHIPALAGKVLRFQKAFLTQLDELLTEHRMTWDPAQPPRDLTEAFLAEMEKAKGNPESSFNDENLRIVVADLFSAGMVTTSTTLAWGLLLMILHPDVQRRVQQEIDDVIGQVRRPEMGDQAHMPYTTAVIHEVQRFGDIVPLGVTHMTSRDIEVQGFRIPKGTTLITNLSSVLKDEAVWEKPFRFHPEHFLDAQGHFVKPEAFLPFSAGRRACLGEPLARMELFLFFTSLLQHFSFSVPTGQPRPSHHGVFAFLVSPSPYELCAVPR
Chain of Cytochrome P450 2C19 (Homo sapiens) (P33261 whole entry, looked up): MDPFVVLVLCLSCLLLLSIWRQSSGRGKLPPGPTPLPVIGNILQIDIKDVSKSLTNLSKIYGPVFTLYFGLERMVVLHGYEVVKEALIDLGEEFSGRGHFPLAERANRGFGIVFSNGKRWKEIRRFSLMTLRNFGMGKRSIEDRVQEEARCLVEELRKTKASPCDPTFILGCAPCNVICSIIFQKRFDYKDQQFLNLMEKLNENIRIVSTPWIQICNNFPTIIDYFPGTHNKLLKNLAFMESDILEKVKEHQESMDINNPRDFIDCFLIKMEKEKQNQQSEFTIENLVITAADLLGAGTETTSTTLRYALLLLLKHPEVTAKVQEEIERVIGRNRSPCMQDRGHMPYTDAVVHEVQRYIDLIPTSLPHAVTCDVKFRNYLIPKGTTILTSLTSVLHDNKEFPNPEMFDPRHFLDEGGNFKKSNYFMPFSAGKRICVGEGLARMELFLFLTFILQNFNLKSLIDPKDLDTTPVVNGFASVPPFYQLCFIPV
Chain of Cytochrome P450 2C9 (Homo sapiens) (P11712 whole entry, looked up): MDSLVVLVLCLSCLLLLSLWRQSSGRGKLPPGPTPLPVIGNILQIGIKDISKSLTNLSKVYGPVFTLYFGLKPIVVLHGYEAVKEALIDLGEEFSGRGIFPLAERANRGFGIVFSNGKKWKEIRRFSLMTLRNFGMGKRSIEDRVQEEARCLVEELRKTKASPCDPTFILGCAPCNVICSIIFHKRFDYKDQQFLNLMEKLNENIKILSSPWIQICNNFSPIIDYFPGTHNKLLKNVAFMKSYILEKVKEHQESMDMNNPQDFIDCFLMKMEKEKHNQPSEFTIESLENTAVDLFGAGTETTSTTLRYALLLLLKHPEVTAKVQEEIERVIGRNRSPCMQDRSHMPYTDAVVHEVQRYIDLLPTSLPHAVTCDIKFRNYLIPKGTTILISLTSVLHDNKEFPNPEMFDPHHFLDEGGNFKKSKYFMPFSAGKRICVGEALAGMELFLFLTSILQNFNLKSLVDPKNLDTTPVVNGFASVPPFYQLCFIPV

O=C(c1ccncc1)N1CCC2(CC1)CN(c1cccc(-c3ccccc3)c1)C2
13.1%: max response [8, 16]
inactive: Potency [1] > 11.4 µM | activity change, negative = inhibition [2] -2.83% | activity change, negative = inhibition [4] 7.15% | Potency [5] > 46 µM | Potency [7] | activity change, negative = inhibition [8] -2.24% | Potency [9]
active: Potency [3] 15.8 µM | Potency [6] 7.94 µM
11.3%: max response [8, 17]

CC(=O)N1CCC2(CC1)CCN(C(=O)Nc1cccc(F)c1)CC2
11%: max response [8, 16]
inactive: Potency [1] > 11.4 µM | activity change, negative = inhibition [2] -10.4% | Potency [3] | activity change, negative = inhibition [4] 8.58% | activity, negative = inhibition [10] -7.06% | Potency [5] > 46 µM | Potency [11] | activity change, negative = inhibition [8] 3% | Potency [9]
active: Potency [12] 3.16 µM
16.9%: max response [8, 17]

COc1ccc(NC(=O)N2CC[C@@]3(CCCN(C(=O)c4ccc(OC)cc4)C3)C2)cc1
26.4%: max response [8, 17]
active: Potency [3] 25.1 µM
inactive: Potency [1] > 11.4 µM | activity change, negative = inhibition [2] 5.18% | activity change, negative = inhibition [4] 10.5% | activity, negative = inhibition [10] 2.5% | outcome [13] | Potency [11] | Potency [7] | activity change, negative = inhibition [8] 3.11% | Potency [9]
22%: max response [8, 16]

CC(C)NC(=O)N1CCCC2(CCN(C(=O)c3cccc(F)c3)CC2)C1
20.4%: max response [8, 16]
27.6%: max response [8, 17]
inactive: Potency [1] > 11.4 µM | activity change, negative = inhibition [2] -13.6% | Potency [3] | activity change, negative = inhibition [4] -16.5% | activity, negative = inhibition [10] -2.81% | outcome [13] | Potency [11] | Potency [7] | Potency [12] | Potency [14] | activity change, negative = inhibition [8] 3.5% | Potency [9]

O=C(Nc1cccc(F)c1)N1CCCC2(CCN(C(=O)c3ccncc3)CC2)C1
inactive: Potency [1] > 11.4 µM | activity change, negative = inhibition [2] -4.33% | activity change, negative = inhibition [4] -19.9% | Potency [5] > 46 µM | outcome [13] | Potency [11] | Potency [7] | activity change, negative = inhibition [8] 6.14% | Potency [9]
active: Potency [3] 12.6 µM | Potency [15] 0.0794 µM | Potency [6] 6.31 µM
28.5%: max response [8, 17]
19.3%: max response [8, 16]

O=C(c1cccc(F)c1)N1CCC2(CCCN(c3ncccn3)C2)CC1
9.03%: max response [8, 17]
inactive: Potency [1] > 11.4 µM | activity change, negative = inhibition [2] 4.38% | activity change, negative = inhibition [4] -6.9% | activity, negative = inhibition [10] -4.43% | outcome [13] | activity change, negative = inhibition [8] 3.73% | Potency [9]
1%: max response [8, 16]
active: Potency [3] 25.1 µM | Potency [14] 6.31 µM
